{"source": "PubChem BioAssay (NCATS)", "key": {"[1]": {"target": "Calcium and integrin-binding protein 1 (Homo sapiens) (UniProt Q99828)", "sequence (Q99828 whole entry, looked up)": "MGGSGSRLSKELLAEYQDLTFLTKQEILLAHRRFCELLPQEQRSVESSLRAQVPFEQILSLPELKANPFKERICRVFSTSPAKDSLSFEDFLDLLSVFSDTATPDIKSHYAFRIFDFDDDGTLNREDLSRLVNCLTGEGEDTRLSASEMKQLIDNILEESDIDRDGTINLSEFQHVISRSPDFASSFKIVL", "experiment": "Primary qHTS for Identification of Calcium Integrin Binding Protein 1 (CIB1) Competitor (AID 1508620);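 also: GST tagged CIB1 binding a fluorescein labelled alphaIIb integrin peptide tracer; top concentration of the series differs between compounds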", "settings": "CIB1-GST / FITC-alphaIIb peptide fluorescence polarization; series mostly up to 114 µM", "in_short": "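CIB1-GST (1 uM final) and compound incubated 15 min at room temperature before adding FITC-alphaIIb peptide tracer (100 nM final). Competition for binding read by fluorescence polarization (ex 480, em 540) after another 15 min at room temperature.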"}, "[2]": {"experiment": "Primary qHTS for inhibitors of nuclear receptor binding SET domain protein 2 (NSD2) in an isogenic RCH-ACV NSD2 p.E1099K mutant (9B) (AID 1645876); also: nearly all actives have a fitted effect of over 70% in size; also: potency is read from the fitted curve at half-maximal effect", "settings": "RCH-ACV NSD2 E1099K (9B) viability, CellTiter-Glo, 72 h; series mostly up to 44.9 µM"}, "[3]": {"experiment": "Primary qHTS for small molecule stabilizers of the endoplasmic reticulum resident proteome: Secreted ER Calcium Modulated Protein (SERCaMP) assay (AID 1508630)", "settings": "SH-SY5Y GLuc-SERCaMP (Gaussia luciferase released on ER calcium loss) secretion, thapsigargin, luminescence; series mostly up to 38.4 µM", "in_short": "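The SH-SY5Y reporter protocol was run at 3 concentrations up to 38.3 uM (primary) or 11 concentrations (follow-up): 16 h compound, 100 nM thapsigargin for 4 h, then extracellular luciferase luminescence.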"}, "[4]": {"experiment": "Counterscreen qHTS for small molecule stabilizers of the endoplasmic reticulum resident proteome: GLuc-NoTag assay (AID 1508627)", "settings": "Gaussia luciferase NoTag secretion counterscreen, luminescence, thapsigargin 100 nM for final 4 h; series mostly up to 76.4 µM", "in_short": "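Counterscreen line: SH-SY5Y-GLuc-NoTag cells, treated with compound 19 hr before a 4 hr, 100 nM thapsigargin calcium depletion. Secreted Gaussia luciferase in the medium was measured by luminescence after coelenterazine was added (0.07x final), with cells unlysed.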"}, "Papain (Carica papaya)": {"target": "Papain (Carica papaya) (UniProt P00784)", "sequence (P00784 whole entry, looked up)": "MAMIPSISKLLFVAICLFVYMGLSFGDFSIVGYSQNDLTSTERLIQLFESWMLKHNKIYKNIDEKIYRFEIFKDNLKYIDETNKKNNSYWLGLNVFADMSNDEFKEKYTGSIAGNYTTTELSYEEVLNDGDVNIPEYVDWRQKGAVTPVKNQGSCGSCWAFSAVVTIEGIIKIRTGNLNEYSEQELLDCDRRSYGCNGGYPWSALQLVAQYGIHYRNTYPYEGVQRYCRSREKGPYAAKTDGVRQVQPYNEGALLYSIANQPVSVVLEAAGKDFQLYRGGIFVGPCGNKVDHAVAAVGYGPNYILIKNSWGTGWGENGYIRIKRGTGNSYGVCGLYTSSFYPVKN", "experiment": "Primary qHTS assay for inhibitors of the protease papain (AID 1645873);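 also: papain turnover of Z-FR-AMC read as the AMC fluorescence gain over 10 min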", "settings": "papain Z-FR-AMC cleavage, AMC fluorescence; series mostly up to 49.8 µM"}, "[5]": {"target": "Cytochrome P450 2D6 (Homo sapiens) (UniProt P10635)", "sequence (P10635 whole entry, looked up)": "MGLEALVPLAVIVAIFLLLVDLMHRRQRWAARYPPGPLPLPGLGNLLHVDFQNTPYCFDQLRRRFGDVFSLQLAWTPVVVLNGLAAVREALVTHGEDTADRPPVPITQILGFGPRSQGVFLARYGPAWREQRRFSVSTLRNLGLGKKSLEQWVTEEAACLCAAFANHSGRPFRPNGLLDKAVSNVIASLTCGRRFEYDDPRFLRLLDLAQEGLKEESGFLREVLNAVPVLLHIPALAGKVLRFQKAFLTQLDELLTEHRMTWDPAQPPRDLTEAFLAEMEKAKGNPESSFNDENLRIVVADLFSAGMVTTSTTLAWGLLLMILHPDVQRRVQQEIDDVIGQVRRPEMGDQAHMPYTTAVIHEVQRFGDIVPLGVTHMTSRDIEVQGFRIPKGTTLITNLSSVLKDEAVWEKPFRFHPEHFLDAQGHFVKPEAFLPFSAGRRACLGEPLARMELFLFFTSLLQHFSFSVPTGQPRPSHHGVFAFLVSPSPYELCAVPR", "experiment": "Cytochrome P450 family 2 subfamily D member 6 (CYP2D6) small molecule antagonists: luciferase biochemical (cell-free) qHTS assay (AID 1645840; active = well fitted curve in the direction sought with a large enough effect in the repeat runs; an effect the other way counts as inactive or inconclusive; also: nearly all actives have a fitted effect of over 55% in size)", "settings": "P450-Glo CYP2D6 enzyme, luciferin luminescence, 1 h; series mostly up to 57.4 µM", "in_short": "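P450-Glo CYP2D6 system: proluciferin substrate converted by enzyme to luciferin, read by luminescence proportional to activity. Enzyme-substrate mix with compound 10 min at room temperature, then NADPH regeneration 1 h before detection reagent.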"}, "[6]": {"experiment": "Cytotoxicity counterscreen for inhibitors of SARS-CoV-2 cell entry (AID 1645845; calls by dose curve; also: nearly all actives have a fitted effect of over 50% in size)", "settings": "cell viability (SARS-CoV-2 entry assay cells); series mostly up to 57.1 µM", "in_short": "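ATP-content luminescence (ATPLite 1step, 15 min RT) read after 48 h compound exposure of Expi293F cells stably expressing human ACE2; normalized to cells-only wells and media-only wells.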"}}, "note": "Records with an inconclusive call do not appear. Where a call stands in place of a potency, no number is given. Activity calls are given as the source filed them. Unless noted, calls follow the shape of the dose curve; as a rule, active = well fitted curve in the direction sought with a large enough effect; inconclusive = small, poorly fitted or top-dose-only effect, or another doubt; inactive = no such curve, though single readings can be large; an effect the other way counts as inactive or inconclusive.", "data": [{"molecule": "C[C@]12CC[C@H]3[C@@H]([C@H](O)CC4=CC(=O)CC[C@@]43C)[C@@H]1CC[C@@H]2O", "values": [{"measurement": "Potency", "setting": "[1]", "value": "inactive"}, {"measurement": "Potency", "setting": "[2]", "value": "inactive"}]}, {"molecule": "C=C[C@H]1CN2CC[C@H]1C[C@@H]2[C@@H](O)c1ccnc2ccccc12", "values": [{"measurement": "Potency", "setting": "[1]", "value": "inactive"}, {"measurement": "Potency", "setting": "[2]", "value": "inactive"}]}, {"molecule": "CCC1NC(=O)C2C(Cl)C(Cl)CN2C(=O)C(C(C)O)NC(=O)CC(c2ccccc2)NC(=O)C(CO)NC1=O", "note": "(stereo unspecified)", "values": [{"measurement": "Potency", "setting": "[1]", "value": "inactive"}, {"measurement": "Potency", "setting": "[2]", "value": "inactive"}]}, {"molecule": "C1=C2CCCN[C@H]2[C@@H]2C[C@H]1[C@H]1CCCCN1C2", "values": [{"measurement": "Potency", "setting": "[1]", "value": "inactive"}, {"measurement": "Potency", "setting": "[2]", "value": "inactive"}]}, {"molecule": "COC1C(O)C(OC2CCC3(C=O)C(CCC4C3CCC3(C)C(C5=CC(=O)OC5)CCC43O)C2)OC(C)C1OC1OC(CO)C(O)C(O)C1O", "note": "(stereo unspecified)", "values": [{"measurement": "Potency", "setting": "[1]", "value": "inactive"}, {"measurement": "Potency", "setting": "[2]", "value": "171 nM (active)"}]}, {"molecule": "C=C(CO)C(=O)O[C@H]1C/C(C)=C/CC/C(CO)=C/[C@H]2OC(=O)C(=C)[C@H]12", "values": [{"measurement": "Potency", "setting": "[1]", "value": "inactive"}, {"measurement": "Potency", "setting": "[2]", "value": "inactive"}]}, {"molecule": "CC(=O)OC1CC(O)C2(C)C(CC(OC(C)=O)C3(C)C2CCC2(C)C(c4ccoc4)C(=O)C4OC423)C1(C)C", "note": "(stereo unspecified)", "values": [{"measurement": "Potency", "setting": "[1]", "value": "inactive"}, {"measurement": "Potency", "setting": "[2]", "value": "inactive"}]}, {"molecule": "CCN1C[C@]2(OC(=O)c3ccccc3NC(C)=O)CC[C@H](OC)[C@@]34[C@@H]2C[C@@H]([C@@H]13)[C@@]1(O)C[C@H](OC)[C@H]2C[C@@H]4[C@]1(O)[C@H]2OC", "values": [{"measurement": "Potency", "setting": "[1]", "value": "inactive"}, {"measurement": "Potency", "setting": "[2]", "value": "inactive"}]}, {"molecule": "COC(=O)C1(C)CCC(O)C2(C)c3cc(O)c(C(C)C)cc3C(O)C(OC(C)=O)C12", "note": "(stereo unspecified)", "values": [{"measurement": "Potency", "setting": "[1]", "value": "inactive"}, {"measurement": "Potency", "setting": "[2]", "value": "inactive"}]}, {"molecule": "Clc1ccc(N2C[C@H]3CC[C@@H](C2)N3)nn1", "values": [{"measurement": "Potency", "setting": "[1]", "value": "inactive"}, {"measurement": "Potency", "setting": "[2]", "value": "inactive"}]}, {"molecule": "COC1CC(OC2CCC3(C=O)C(CCC4C3CCC3(C)C(C5=CC(=O)OC5)CCC43O)C2)OC(C)C1OC1OC(CO)C(O)C(O)C1O", "note": "(stereo unspecified)", "values": [{"measurement": "Potency", "setting": "[1]", "value": "inactive"}, {"measurement": "Potency", "setting": "[2]", "value": "85.8 nM (active)"}]}, {"molecule": "CN(C)CCc1c[nH]c2ccc(CN3CCN(C)S3(=O)=O)cc12", "values": [{"measurement": "Potency", "setting": "[1]", "value": "inactive"}, {"measurement": "Potency", "setting": "[2]", "value": "inactive"}]}, {"molecule": "COC1C(O)C(C)OC(OC2C(CO)O[C@@H](O[C@@H]3CC4CCC5C(CC[C@]6(C)[C@@H](C7=CC(=O)OC7)CC[C@]56O)[C@@]4(C)[C@H](O)C3)C(O)C2O)C1O", "note": "(stereo partly specified)", "values": [{"measurement": "Potency", "setting": "[1]", "value": "inactive"}, {"measurement": "Potency", "setting": "[2]", "value": "430 nM (active)"}]}, {"molecule": "C[C@H]1O[C@@H](O[C@H]2C[C@@H](O)[C@]3(CO)C4C(CC[C@]3(O)C2)[C@@]2(O)CC[C@H](C3=CC(=O)OC3)[C@@]2(C)C[C@H]4O)[C@@H](O)[C@@H](O)[C@H]1O", "note": "(stereo partly specified)", "values": [{"measurement": "Potency", "setting": "[1]", "value": "inactive"}, {"measurement": "Potency", "setting": "[2]", "value": "153 nM (active)"}]}, {"molecule": "N[C@@H](CCl)C(=O)O", "values": [{"measurement": "outcome", "setting": "[3]", "value": "inactive"}]}, {"molecule": "CC1(C)S[C@@H]2[C@H](N)C(=O)N2[C@H]1C(=O)O", "values": [{"measurement": "outcome", "setting": "[3]", "value": "inactive"}]}, {"molecule": "Cc1cc(C)cc(C(=O)OC2C[C@H]3CC[C@@H](C2)N3C)c1", "note": "(stereo partly specified)", "values": [{"measurement": "outcome", "setting": "[4]", "value": "inactive"}]}, {"molecule": "[Cl-].[Cl][Pt].[NH2-].[NH2-].c1ccncc1", "values": [{"measurement": "Potency", "setting": "Papain (Carica papaya)", "value": "inactive"}]}, {"molecule": "COCC(C)N(C(=O)CCl)c1c(C)csc1C", "note": "(stereo unspecified)", "values": [{"measurement": "Potency", "setting": "[5]", "value": "inactive"}]}, {"molecule": "CC(=O)c1c(O)c(C)c(O)c(Cc2c(O)c3c(c(C(=O)/C=C/c4ccccc4)c2O)OC(C)(C)C=C3)c1O", "values": [{"measurement": "outcome", "setting": "[6]", "value": "inactive"}, {"measurement": "Potency", "setting": "Papain (Carica papaya)", "value": "inactive"}, {"measurement": "Potency", "setting": "[2]", "value": "inactive"}]}, {"molecule": "C[C@]12CC[C@H]3[C@@H](CC[C@@]45O[C@@H]4C(O)=C(C#N)C[C@]35C)[C@@H]1CC[C@@H]2O", "values": [{"measurement": "outcome", "setting": "[6]", "value": "inactive"}, {"measurement": "Potency", "setting": "[2]", "value": "16600 nM (active)"}]}, {"molecule": "CC(C)=C1CC[C@]23CO[C@H](C2)[C@@](O)(C(=O)O)CCC13", "note": "(stereo partly specified)", "values": [{"measurement": "Potency", "setting": "[1]", "value": "inactive"}, {"measurement": "Potency", "setting": "[2]", "value": "inactive"}]}, {"molecule": "CN(N=O)c1ccc(O)c(O)c1", "values": [{"measurement": "outcome", "setting": "[3]", "value": "inactive"}]}]}
